Data from the supplement of paper PMC6555819.

Each sequence was assayed on VDR:RXRa (NR concentration 270 nM, RXRa partner concentration 90 nM) (assay: PBM binding z-score (relative to random genomic background probes); higher = stronger binding; sequences stand for … in GC…GCGATTGACAGCGTAGAATGAAGG).
Description: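 Protein-binding microarray (Agilent 4x180K custom design, double-stranded 60-nt probes: 5' GC cap, 34-nt variable region, 24-nt constant primer region; full probe sequence given). Purified or IVT nuclear receptor:RXRα heterodimers (3:1 NR:RXRα, mostly 270:90 nM) or homodimers were incubated for 1 h in PBS with 2% milk and no ligand, then detected with Alexa488 antibodies. Fluorescence from o1-orientation probes (~5 replicates averaged) was converted to z-scores against 500 random hg19 background probes. Variable regions are seed direct-repeat (DR0–DR5) sites, all their single-nucleotide variants and half-site ablations.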
In the case of ATCTCTATGTAAGACTCAGTTCAGTGAAGAACGC, the PBM binding z-score was 0.971.
For TCTAGCAGGCCAGAGGGTCACTCGAGAGGTACGG, the PBM binding z-score was 1.39.
With ACAGACAGGTGAGTGAAGCTAACTCAGCTGGACG the PBM binding z-score was -0.513.
Sequence CCGACTGGGGCATAAGGTTACCCTAAGCCAGCCC has a PBM binding z-score of 0.27.
ATCTCTAGGTAACCACGTTCAGTGAATGCCGAAC gave a PBM binding z-score of 0.175.
Sequence ACCATTAGTTGACTTAGGGCAACCGATACGACGC has a PBM binding z-score of 0.475.
With GGAACGAGAGCAAGTTGATAGCAGAGTTTGATGG the PBM binding z-score was -0.392.
CGAACTAGGTCACGAAAGGTCAAAGTCGAATGAC was tested, and the PBM binding z-score was 6.89.
Work on TCGAGTAGGTTAGTCGGGGCATTTAGCCAACATA yielded a PBM binding z-score of 2.2.
Work on ACTATTAGTTGACTTAGGTCAACCGATACGACGC yielded a PBM binding z-score of 2.42.
TTAACAAGGTGAGCTGAGGTCGTTGATCCAACTC was tested, and the PBM binding z-score was 4.08.
With ATCTCTAGGTAAAGTTAGTTCAGTGAATGCAAAT the PBM binding z-score was 1.42.
Work on TCAATTAGTTGAAGGGCAACCGACGAGTCCGTTT yielded a PBM binding z-score of 0.667.
CCTACGGGGCCATTCAGAGGTCATTGATCATATG showed a PBM binding z-score of 5.2.
For AGAATGAAGTTATACGTAGATCAGGGAAGAAAGT, the PBM binding z-score was -0.299.
Work on TCATATAGGTAATACAGGTGCAAGTCGGCATCTA yielded a PBM binding z-score of 1.91.
ACTATTAGTTGACATAGGGCAACCGATACGACGC showed a PBM binding z-score of 0.569.
CCTATTAGTTGACCATAAGGGCAACTGAAGCTCG showed a PBM binding z-score of 1.08.
In the case of TCATATAGGCAAAGGTGAAAGTCGAACGATATGA, the PBM binding z-score was 0.976.
In the case of ATATCTAGGTTAAGGGTCATTCAGGTTGGTTCGC, the PBM binding z-score was 5.89.
CAAACTAGGTCAATGGTCAAAGTCGAGCCAACCA gave a PBM binding z-score of 1.67.
CCTACTGGGCCAAATGTCATTGATTCCAATGCTC gave a PBM binding z-score of 0.0339.
In the case of TCTTGAAGATCAAAGGTTAAGAAAGCCGAAGCCT, the PBM binding z-score was 1.64.
GCTTGCAGATCAAGGTTAAGAAAGACTAAGCTAA gave a PBM binding z-score of -0.0251.
Work on CCTAGCAGGCCAGGGTCAATCAAGCATTTCGCTT yielded a PBM binding z-score of 2.86.
CGTCAAAGTTCAACTTAGGTAACGTAAAGCACGC gave a PBM binding z-score of 4.56.
In the case of GCTGCTAGGTCAACTCATGGTCAGCTAAAGCTCG, the PBM binding z-score was 1.71.
Sequence GCTAGTTGGTCGGTAAAAGGTCACACACCGGTCG has a PBM binding z-score of 3.89.
For TCATATATGTAAACAGGTGAAAGTCCGTAAGTTA, the PBM binding z-score was 1.31.
AGAATAAGGTTATACGTAGATCAGGGAAGAAAGT showed a PBM binding z-score of 1.04.
In the case of CAAACTAGGTCACAGAAGTCAAAGTCCGTGCGTA, the PBM binding z-score was 3.91.
GCAGACAGTTGAAACGCAGGTAACTCAGGGTGGC showed a PBM binding z-score of -0.517.
For ACTATTACTTGAGACGAGGGCAACCGATAGGTTG, the PBM binding z-score was 0.736.
With CGAAAGAGGGCATGAGTTGATAGCAAATGCCGAT the PBM binding z-score was 1.22.
GCTGCTAGGTCAATTGATGGTCAGCTAAAGCTCG showed a PBM binding z-score of 0.815.
CCTCGGAGAACAACAGGAGGTCAGAGCTGCCAGA showed a PBM binding z-score of 1.47.
AGTCAAAGTTCATCTAGGTAACGTGAGATATGCT gave a PBM binding z-score of 5.17.
For TAGCCTAGGTCATTAGGCCAGTATAGTACGCATC, the PBM binding z-score was 1.69.
In the case of CCTACTTGGCCATCAGGTCATTGATATCAACGTT, the PBM binding z-score was 2.12.
TTACCAAGGTGCAGGTCGTTGATCCCTCTGTAGA showed a PBM binding z-score of 0.558.
